Source: PubChem BioAssay
Akt phos inh = blocks phosphorylation of Akt | Neuro2A IGF-stimulated pAkt S473 HTRF, 20 min; active compounds read low | activity change, % for hits at 50 µM | hit rate 0.32% among 360,000 | AID 651550; in the data active means activity change below about -80%; inconclusive means mostly about -51% to -80%; further: on the % scale 0 is the no-effect control and ±100 the full control effect
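Single-point screen (50 µM final compound) in Neuro2A cells stimulated 20 min with 6 nM IGF at 37 deg C. After lysis, Ser473-phosphorylated Akt read by HTRF (ex 330 nm, em 615/665 nm) as the 665/615 ratio.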
RXFP1 agonist = RXFP1 (human) receptor agonism; Q9HBX9; HEK293T-RXFP1 cAMP TR-FRET, 30 min; response scale: percent of porcine relaxin response, buffer zero; Potency, µM (doses to about 57.5 µM), without a hit: at the top dose activation, most hits filed as activators; hit rate 0.3% among 370,000; active means well fitted activation curve with a large enough effect; inconclusive means small, poorly fitted or top-dose-only effect; further: potency means the concentration at half of the fitted maximal effect; on the % scale 0 is the no-effect control and ±100 the full control effect; nearly all actives have a fitted effect of over 60% in size
Target sequence (Q9HBX9 whole entry, looked up): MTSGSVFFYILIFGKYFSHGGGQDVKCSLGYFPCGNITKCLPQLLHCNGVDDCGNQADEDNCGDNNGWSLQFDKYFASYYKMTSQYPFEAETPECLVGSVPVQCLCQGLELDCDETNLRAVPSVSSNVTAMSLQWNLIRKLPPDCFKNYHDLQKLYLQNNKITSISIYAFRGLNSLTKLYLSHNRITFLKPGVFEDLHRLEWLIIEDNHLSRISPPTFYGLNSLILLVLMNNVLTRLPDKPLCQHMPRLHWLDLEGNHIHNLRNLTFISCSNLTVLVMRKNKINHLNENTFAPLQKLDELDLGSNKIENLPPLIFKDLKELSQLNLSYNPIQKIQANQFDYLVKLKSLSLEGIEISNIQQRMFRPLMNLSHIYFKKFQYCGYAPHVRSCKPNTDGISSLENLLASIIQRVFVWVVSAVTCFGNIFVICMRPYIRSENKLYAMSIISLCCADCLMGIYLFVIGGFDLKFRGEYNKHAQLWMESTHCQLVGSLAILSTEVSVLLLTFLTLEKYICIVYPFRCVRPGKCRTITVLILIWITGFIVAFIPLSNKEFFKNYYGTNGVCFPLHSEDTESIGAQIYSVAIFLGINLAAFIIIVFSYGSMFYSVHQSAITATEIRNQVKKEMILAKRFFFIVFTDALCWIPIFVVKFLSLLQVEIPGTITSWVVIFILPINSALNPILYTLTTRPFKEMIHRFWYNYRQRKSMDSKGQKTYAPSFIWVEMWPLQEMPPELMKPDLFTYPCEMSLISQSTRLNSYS
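Agonist response is measured as cAMP accumulation in an RXFP1-transfected HEK293T line under PDE4 inhibition. Values are scaled between buffer-only and 29 nM porcine relaxin, and EC50s come from standard Hill equation fits.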
RXFP1 antag = RXFP1 (human) relaxin receptor antagonism | Q9HBX9 | HEK293-RXFP1, relaxin-stimulated cAMP HTRF, 30 min; active compounds read low | activity change, negative = inhibition, % at 57.5 µM | hit rate 0.59% among 350,000 | AID 1259400;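 active means activity change of -60% or lower, but not beyond a set lower limit; inconclusive means change between -60% and -40%, or beyond the set limit; inactive means change above -40%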; further: on the % scale 0 is the no-effect control and ±100 the full control effect
gsp agonist = activates gsp, the McCune-Albright syndrome mutation | gsp mutant cells, cAMP HTRF, 30 min | Potency, µM (top dose mostly 76.9 µM), without a hit: top-dose activation (cAMP increase), hits mostly activators | hit rate 0.13% among 340,000 | AID 624287; active means well fitted activation curve with a large enough effect; inconclusive means small, poorly fitted or top-dose-only effect, or another doubt; inactive means no such curve, though single readings can be large or run the other way; cell line not stated here;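 further: phosphodiesterase inhibitor Ro 20-1724 added with compounds to block cAMP breakdown; potency means the concentration at half of the fitted maximal effect; nearly all actives have a fitted effect of over 60% in size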
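Cells stably selected in G418 were plated at 2000/well, grown 16-24 hr, then given compounds in DMSO with the PDE inhibitor […] (300 uM solution added) for 30 min at 37C; cAMP was read by HTRF.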
gsp antagonist = antagonizes gsp, the McCune-Albright syndrome mutation. gsp-mutant cells, cAMP HTRF, 30 min. Potency, µM (top dose mostly 76.9 µM), for inactives: at the highest dose activity change, negative = inhibition, hits mostly inhibitors. hit rate 0.4% among 340,000; calls by dose curve; cell line not stated here;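 further: intracellular cAMP measured with PDE inhibitor Ro 20-1724 present during compound exposure; potency means the concentration at half of the fitted maximal effect; on the % scale 0 is the no-effect control and ±100 the full control effect; nearly all actives have a fitted effect of over 65% in size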
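Cells, 2000/well, grown 16–24 h in DMEM 10% FBS with 0.5 mg/ml G418, then compounds plus […] (300 uM addition stock), 30 min at 37C. cAMP read by HTRF (cAMP-d2 and anti-cAMP antibody-K in lysis buffer) after 30 min RT.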
Active calls of the source: *; i = inactive; ? = inconclusive; . = no result shown; ! = a repeat was not active; [ ] = another dose, or the depositor's remark. Shown are actives, neighbours in structure and some others; about 1.2% of the full set was active somewhere.

SMILES	Akt phos inh	RXFP1 agonist	RXFP1 antag	gsp agonist	gsp antagonist
CCn1nnc(NC(=O)c2ccc(C(C)(C)C)cc2)n1	-108%*	1%	-17	-8%	3%
COc1cc(OC)cc(C(=O)NNC(=O)c2ccccn2)c1	i	0%	-94*	-8%[15.4 µM]	-7%
COc1ccc(OC)c(NC(=O)N2CC3CCCN3c3ccccc32)c1 (centres undefined)	.	-1%	-25	.	.
COc1ccc(NC2=NCC(=O)N2Cc2cccs2)cc1	.	1%	-9	9%	-7%
COc1ccc(-n2c(=O)c3ccccc3n(CC(=O)NC3CCCC3)c2=O)cc1	-105%*	0%	-2	7%	-5%
Cc1cccc(OCC(=O)N(Cc2ccco2)c2c(N)n(Cc3ccccc3)c(=O)[nH]c2=O)c1	i	-1%	-6	-31%	50µM*
Cc1ccc(Cl)cc1N1CCN(C(=O)C(C)n2ncn3cccc3c2=O)CC1 (centres undefined)	i	28µM*!	-1	-1%	-16%
N#Cc1c(SCC(=O)O)nc(-c2ccccc2)c2c1CCCC2	i	28%	2	?	5%
CN(c1ccc(O)cc1)c1nc(O)c(C2=c3ccccc3=NC2=O)s1	i	.	-13	7%	14µM*
O=C(C1CCC(CNS(=O)(=O)c2cccs2)CC1)N1CCN(c2ccc(F)cc2)CC1 (centres undefined)	i	-3%	-8	22%	35µM*
COc1ccc(Cl)cc1NC(=O)Cn1nc(Cc2ccncc2)c2ccccc2c1=O	.	4%	3	.	.
CCC12CN3CC(CC)(CN(C1)C3c1ccc(OC(C)C)cc1)C2=O (centres undefined)	-112%*	-1%	-5	-11%	-6%
CC1CCC2(CC1)NC(=O)N(CC(=O)Nc1sc3c(c1C(N)=O)CCC3)C2=O (centres undefined)	i	1%	-2	-20%	-18%
COc1ccc(OCC(O)CN(CCO)CC(O)Cn2ccc3ccccc32)cc1 (centres undefined)	i	1%	-64*	8%[15.4 µM]	-4%
CCc1ccc(NC(=O)c2nc(S(=O)(=O)Cc3ccccc3)ncc2Cl)cc1	.	0%	.	.	.
COc1ccc(CCC(=O)NCc2ccccc2OC)cc1	i	3%	12	?	3.2µM*
CCOC(=O)Cn1cccc1-c1nc(-c2ccc(OC)cc2)c(-c2ccc(OC)cc2)s1	.	.	-20	.	.
Cc1nnc(NC(=O)CSc2nc3ccccc3o2)s1	i	-1%	-8	-1%	-2%
CNc1ncnc(Sc2nc(N)nc3nc[nH]c23)c1[N+](=O)[O-]	i	.	9	?	1%
CN1C(=O)C(CC(=O)N2CCN(C(c3ccccc3)c3ccccc3)CC2)N(C)C1=O (centres undefined)	-115%*	0%	-1	-47%	13%
CCCc1cc(-c2n[nH]c(=S)n2-c2cccc(C)c2)cs1	i	1%	-31	-4%[15.4 µM]	.
CCC(=O)C1=C(c2ccc(OC)c(OC)c2)N(C(=O)CC)n2c(CC)nnc2S1	.	0%	-10	.	.
CCC1CCCCN1S(=O)(=O)c1ccc(NC(=O)c2nc(S(C)(=O)=O)ncc2Cl)cc1 (centres undefined)	i	3%	?	-5%[15.4 µM]	?
O=C(c1cc(-c2ccncc2)nc2ccc(Br)cc12)N1CCN(c2ccccn2)CC1	-114%*	5%	-10	-27%	?
CCOC(=O)Oc1ccc(CCNC(=O)[C@H](CCSC)NC(C)=O)cc1OC(=O)OCC	.	.	-11	.	.
SMILES	Akt phos inh	RXFP1 agonist	RXFP1 antag	gsp agonist	gsp antagonist
Cn1c(=O)c2[nH]c(CCCc3ccc([N+](=O)[O-])cc3)nc2n(C)c1=O	i	.	10	16µM*	8%
COc1cc(S(=O)(=O)n2cnc(C)c2)ccc1Br	i	1%	9	?	17%
Cc1cccc(N(C)S(=O)(=O)c2nnc(NC(=O)C(C)(C)C)s2)c1	.	15%	-20	.	.
COc1ccc2[nH]c3c(Cl)ncnc3c2c1	i	10%	20	9%	19%
COc1ccc(CCNC(=O)C2CCC(=O)N(C3CCCCCC3)C2)cc1 (centres undefined)	i	-2%	1	?	50µM*
COc1ccccc1NC(=O)CCCCCN1C(=O)c2cccc([N+](=O)[O-])c2C1=O	i	1%	-3	27%	-23%
Cn1sc(NC(=O)c2cccc(Cl)c2)nc1=O	i	1%	-25	15%	28µM*
COc1ccc(-c2noc(N3CCN(c4cccc(Cl)c4)CC3)n2)cc1OC	.	-3%	-10	.	.
CCNC(=O)c1c(NC(=O)c2nc(S(=O)(=O)CC)ncc2Cl)sc2c1CCCC2	.	?	-31	.	.
O=C(Nc1ccccc1)N(Cc1c[nH]c2ccccc12)C1CCCCCC1	.	0%	.	.	.
CCCCCCCCCCCCCCCC[N+](C)(C)CC	i	1%	-87*	.	7%
CCN(CC)S(=O)(=O)c1ccc(N2CCCC2)c(NS(=O)(=O)c2ccc(F)cc2)c1	i	-1%	20	25µM*	-4%
COCCNC(=O)CCn1c(=O)oc2ccccc21	-109%*	0%	6	1%	1%
O=C(NCc1ccc(Cl)cc1)C1CCCN(c2nc3ccccc3n3cccc23)C1 (centres undefined)	.	3%	-64*	.	.
COc1ccc(NC(=O)CSCC(=O)Nc2ccc(S(=O)(=O)N3CCCCC3)cc2)cc1	i	1%	-64*	20%[15.4 µM]	-5%
COc1ccc(CC(=O)NNS(=O)(=O)c2ccccc2[N+](=O)[O-])cc1OC	i	-5%	9	-5%[15.4 µM]	-11%
COCCNC(=O)c1cn(C)c2ccc(S(=O)(=O)N3CCCC3)cc2c1=O	.	5%	-4	4%	50µM*
CCOC(=O)c1cnc2ccc(OCC)cc2c1NCc1cccnc1	i	1%	-13	-9%[15.4 µM]	?
C/C(=N\N=C1/SC(CC(=O)O)C(=O)N1c1ccccc1)c1ccc(C)cc1 (centres undefined)	i	-3%	1	-26%	25µM*
COc1ccccc1CCC(=O)OCC(=O)c1c(N)n(CC(C)C)c(=O)n(C)c1=O	i	0%	-20	-25%	-46%
CC(C)C[C@H](N)c1nnc(S(=O)(=O)Cc2cccc(F)c2)o1	.	-2%	30	0%	3%
CCn1nnnc1SCC(=O)c1ccc2c(c1)OCCO2	-104%*	2%	-6	-28%	6%
CCCCCOC(=O)C(C)Sc1n[nH]c(=O)[nH]c1=O (centres undefined)	i	0%	-6	-4%	-19%
CCOc1cc2[nH]c(=S)n(Cc3ccc(C(=O)NCCCOC)cc3)c(=O)c2cc1OCC	i	?	-4	18%	13%
Cn1c(/C(C#N)=C/c2ccc(C(F)(F)F)cc2)nc2ccccc21	.	7%	9	.	.
Cc1c(C)c2ccc(OCC(=O)c3ccccc3)cc2oc1=O	i	22%	-2	?	35µM*
CCCCN(CC)CCCNC(=O)c1ccc2c(c1)N(Cc1ccc(C)cc1)C(=O)c1ccccc1S2	.	1%	-66*	.	.
CC(=O)NC(c1ccco1)c1cc(Br)c2cccnc2c1O (centres undefined)	.	1%	.	.	.
CSc1cccc(N2C(=O)N(CC(=O)NCc3ccccc3Cl)c3ccccc3S2(=O)=O)c1	.	10%	.	.	.
